Results from PubChem BioAssay AID588342 (National Center for Advancing Translational Sciences (NCATS), 2011).
The whole screen tested about 360,000 compounds, of which about 25,000 (6.9%) were called active. Another 9% or so got no clear call; they are omitted. The sample as a whole holds a higher share of actives than the screen did. A number with no mark means an inactive call. Calls follow the shape of the dose curve; as a rule, active = well fitted inhibition curve with a large enough effect; inconclusive = small, poorly fitted or top-dose-only effect; inactive = flat fitted curve, though single readings scatter.

Target: Luciferin 4-monooxygenase (Photinus pyralis) (UniProt P08659)
Sequence (P08659 whole entry, looked up): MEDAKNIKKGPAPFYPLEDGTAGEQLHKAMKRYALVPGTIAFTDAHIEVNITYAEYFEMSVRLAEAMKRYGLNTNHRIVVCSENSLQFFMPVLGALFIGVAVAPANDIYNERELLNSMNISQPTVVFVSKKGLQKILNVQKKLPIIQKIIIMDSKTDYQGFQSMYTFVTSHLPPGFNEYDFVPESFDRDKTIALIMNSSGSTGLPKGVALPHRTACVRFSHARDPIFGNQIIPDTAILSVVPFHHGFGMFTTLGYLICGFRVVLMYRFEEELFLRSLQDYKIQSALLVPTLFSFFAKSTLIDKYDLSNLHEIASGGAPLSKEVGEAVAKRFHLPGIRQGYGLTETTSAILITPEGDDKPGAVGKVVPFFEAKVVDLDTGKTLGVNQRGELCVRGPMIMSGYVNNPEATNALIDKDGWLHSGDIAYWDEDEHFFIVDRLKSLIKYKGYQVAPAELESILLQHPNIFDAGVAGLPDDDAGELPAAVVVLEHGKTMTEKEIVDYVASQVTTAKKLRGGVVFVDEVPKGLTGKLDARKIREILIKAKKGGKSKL
Assay: qHTS profiling assay for firefly luciferase inhibitor/activator using purifed enzyme and Km concentrations of substrates (counterscreen for miR-21 project); also: nearly all actives have a fitted effect of over 55% in size;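 as to activity change, negative = inhibition: plate controls were vehicle for no effect and reference inhibitor for full effect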
Conditions: purified FLuc, luminescence inhibition; series mostly up to 57.5 µM; activity change, negative = inhibition: at the top concentration
Summary of the method: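 Biochemical qHTS of compounds, final roughly 60 µM downward over six points, against 10 nM purified firefly luciferase using Km concentrations of substrates (10 uM D-luciferin, 10 uM ATP) in Tris acetate pH 7.5 buffer; luminescence output.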
Potency is read from the fitted curve at half-maximal effect.

First: CN(Cc1ccc(F)cc1)C(=O)COc1ccc2ccccc2c1
Second: CN(Cc1ccccc1)C(=O)c1ccc(COc2ccccc2)cc1
The “activity change, negative = inhibition” value of the first is higher: -8.15% for the first, -11.3% for the second.

Going from Cc1ccccc1-c1nc2scc(CCNC(=O)C(=O)Nc3ccc(F)cc3F)n2n1 to CCN(c1ccccc1)S(=O)(=O)c1ccc(C(=O)Nc2nccs2)cc1, the “activity change, negative = inhibition” value falls from 0.856% to -0.951%.

Going from CC1CCCCC1NC(=O)COC(=O)Cc1ccc(Cl)cc1 (configuration not stated) to N#CCC(=O)Nc1ccc(C(=O)OCC(=O)Nc2sc3c(c2C#N)CCCC3)cc1, the “activity change, negative = inhibition” value falls from -1.87% to -9.6%.

Going from CCOc1ccc(C(=O)Nc2nccs2)cc1[N+](=O)[O-] to C/C(=N\NC(=O)c1cccc([N+](=O)[O-])c1)c1cccnc1, the “activity change, negative = inhibition” value rises from -17.8% to 0.224%.

Compared with Cc1nc(-c2ccccc2)sc1-c1nc(-c2ccccc2)ncc1S(=O)(=O)c1ccccc1, Cc1nc2nc(SCC(=O)N(Cc3ccccc3)C(C)C)nn2c(C)c1Cc1ccccc1Cl is higher in “activity change, negative = inhibition” value: 0.487% for the first, 1.64% for the second.

First: COc1ccccc1-c1nnc(C2CCN(C(=O)c3ccc(Cl)cc3)CC2)o1
Second: O=C(c1cccc(Cl)c1)N1CCN(CCc2ccncc2)CC1
The “activity change, negative = inhibition” value of the first is lower: -0.92% for the first, 0.749% for the second.

First: COc1cc(C(=O)NCCS(=O)(=O)N2CCN(c3ccccc3)CC2)cc(OC)c1OC
Second: COc1ccc(OC)c2sc(N3CCN(C(=O)C4COc5ccccc5O4)CC3)nc12 (configuration not stated)
The “activity change, negative = inhibition” value of the first is lower: -2.54% for the first, -1.76% for the second.

First: CCOC(=O)N1CCc2c(sc3c2C(=O)NC(c2ccccc2F)N3)C1 (configuration not stated)
Second: C/C(=C\c1ccccc1)C1NC(=O)c2c(sc3c2CCCC3)N1 (configuration not stated)
The “activity change, negative = inhibition” value of the first is lower: -9.86% for the first, 2.44% for the second.

Going from CC(C)[C@H](NC(=O)OCc1ccccc1)C(=O)OCc1ccccc1 to C/C(=N\NC(=O)CNC(=O)C(c1ccccc1)c1ccccc1)c1ccc(C)cc1, the “activity change, negative = inhibition” value rises from -0.684% to 2.35%.

Compared with Cc1cc(C)cc(Nc2ncnc3onc(-c4ccc(F)cc4)c23)c1, CC(C)Cn1c(=O)c2ccccc2n2c(-c3cccc(Cl)c3)nnc12 is lower in “activity change, negative = inhibition” value: 0.145% for the first, -7.72% for the second.

First: C/C(=N\NC(N)=S)c1cccnc1
Second: C/C(=N\NC(=O)Cc1ccc(Br)cc1)c1cccnc1
The “activity change, negative = inhibition” value of the first is higher: 0.115% for the first, -0.0582% for the second.

Compared with O=S(=O)(Nc1ccccc1)c1ccc(NS(=O)(=O)c2cccs2)cc1, COc1cc(NS(=O)(=O)c2cccs2)cc(OC)c1 is lower in “activity change, negative = inhibition” value: 0.235% for the first, -3.17% for the second.

First: C/C(=N\NC(=O)c1cccnc1)c1ccc(-n2ccnc2)cc1
Second: C/C(=N\NC(=O)c1cccnc1)c1ccc(-c2ccccc2)cc1
The “activity change, negative = inhibition” value of the first is lower: -5.01% for the first, 0.0468% for the second.

Going from CCOc1ccccc1-c1cc(C(=O)N/N=C(\C)c2cccnc2)c2ccccc2n1 to CCOc1ccc(C(CCc2ccccc2)NC(=O)c2ccc(OC)c(OC)c2)cc1OCC (configuration not stated), the “activity change, negative = inhibition” value falls from 2.99% to -1.05%.

Going from NS(=O)(=O)c1ccc(CCNC(=O)COC(=O)COc2cccc(C(F)(F)F)c2)cc1 to O=C(NCCc1ccc(C(F)(F)F)cc1)c1ccc2c(c1)OCO2, the “activity change, negative = inhibition” value falls from 3.88% to 3.23%.

Compared with COc1ccc(NC(=O)C2CCCN(S(=O)(=O)c3cccc4nonc34)C2)cc1Cl (configuration not stated), Cc1ccc(Cl)cc1N1CCN(C(=O)CN2C(=O)COc3ccc(S(=O)(=O)N4CCOCC4)cc32)CC1 is lower in “activity change, negative = inhibition” value: 2.63% for the first, -0.641% for the second.

Compared with Cc1cccc(N2CCN(C(=O)CCn3c(=O)c4cccn4c4cccnc43)CC2C)c1 (configuration not stated), O=C(C1CCN(c2nnc(-n3cccc3)s2)CC1)N1CCc2ccccc2C1 is higher in “activity change, negative = inhibition” value: 1.02% for the first, 1.79% for the second.

Going from O=C(NNS(=O)(=O)c1ccc([N+](=O)[O-])cc1)C1CCCCC1 to CC1CCc2sc(C(=O)NCC(c3ccco3)N3CCCCC3)cc2C1 (configuration not stated), the “activity change, negative = inhibition” value falls from 1.02% to -3.5%.

First: CC(NCC(=O)Nc1ccccc1C(=O)NC1CC1)c1ccccc1Cl (configuration not stated)
Second: CCOc1ccc(N=C2NC(=O)S/C2=C\c2ccc(O)cc2)cc1
The “activity change, negative = inhibition” value of the first is higher: -1.23% for the first, -7.47% for the second.

Going from C/C(=N/NC(=O)c1ccn(C)n1)c1ccncc1 to NC1=NC(=O)S/C1=C\c1ccc(O)cc1, the “activity change, negative = inhibition” value falls from -5.86% to -7.93%.

For CCC(CC)C(=O)N1CCc2cc(OC)c(OC)cc2C1COc1ccc(F)cc1 (configuration not stated), the “activity change, negative = inhibition” value was -4.53%.

For CC(=O)Oc1ccc(C(=O)Nc2nccs2)cc1, the Potency was 10.7 µM (active).
Cc1nc(-c2ccccc2)sc1-c1nnc(C2CC2)o1 was tested, and the Potency was 15.1 µM (active).
O=C1NC(c2ccncc2)Nc2sc3c(c21)CCCC3 (configuration not stated) was tested, and the Potency was 21.3 µM (active).
For C/C(=N\NC(=O)c1ccc2ccccc2c1)c1cccnc1, the Potency was 19 µM (active).
For C/C(=N\NC(=O)c1cc(-c2ccc(O)cc2)nc2ccccc12)c1cccnc1, the Potency was 6.01 µM (active).
With C/C(=N\NC(=O)c1ccc(NS(=O)(=O)c2cccs2)cc1)c1ccc2ccccc2c1 the Potency was 19 µM (active).
In the case of C/C(=N\NC(=O)Cc1ccccc1[N+](=O)[O-])c1cccnc1, the Potency is reported as 15.1 µM (active).
For C/C(=N\NC(=O)c1cc2c(s1)CCC(C)C2)c1cccnc1 (configuration not stated), the Potency was 16.9 µM (active).
With C/C(=N\NC(=O)c1nc(C)cc(C)n1)c1ccccc1 the Potency was 12 µM (active).
O=C1N=C(N2CCc3ccccc3C2)S/C1=C\c1ccc(O)cc1 was tested, and the Potency was 16.9 µM (active).
With CC1CCN(C2=NC(=O)/C(=C/c3ccc(O)cc3)S2)CC1 the Potency was 10.7 µM (active).
